14 molecules from ChEMBL document CHEMBL2218924, “A broad activity screen in support of a chemogenomic map for kinase signalling research and drug discovery” (Biochem J, 2013) can be followed below.

Experiment [1] addresses Focal adhesion kinase 1 (Homo sapiens) (UniProt Q05397). As to conditions: at 10 µM.
Experiment [2] addresses Fibroblast growth factor receptor 1 (Homo sapiens) (UniProt P11362). As to conditions: at 1 µM.
The target is the same in experiment [3]. As to conditions: at 10 µM.
For experiment [4], the target named is Fibroblast growth factor receptor 2 (Homo sapiens) (UniProt P21802). As to conditions: at 1 µM.
The target is the same in experiment [5]. As to conditions: at 10 µM.
The target of experiment [6] is Fibroblast growth factor receptor 4 (Homo sapiens) (UniProt P22455). As to conditions: at 1 µM.
The target in experiment [7] is Tyrosine-protein kinase Fer (Homo sapiens) (UniProt P16591). As to conditions: at 1 µM.
The target is the same in experiment [8]. As to conditions: at 10 µM.
Experiment [9] has as its target Tyrosine-protein kinase Fgr (Homo sapiens) (UniProt P09769). As to conditions: at 1 µM.
Experiment [10] has the same target. As to conditions: at 10 µM.
For experiment [11], the target named is Vascular endothelial growth factor receptor 1 (Homo sapiens) (UniProt P17948). As to conditions: at 1 µM.
The target is the same in experiment [12]. As to conditions: at 10 µM.
The target of experiment [13] is Receptor-type tyrosine-protein kinase FLT3 (Homo sapiens) (UniProt P36888). As to conditions: at 1 µM.
For experiment [14] the target is unchanged. As to conditions: at 10 µM.
The target in experiment [15] is Vascular endothelial growth factor receptor 3 (Homo sapiens) (UniProt P35916). As to conditions: at 1 µM.
The target of experiment [16] is Tyrosine-protein kinase Fes/Fps (Homo sapiens) (UniProt P07332). As to conditions: at 1 µM.
Experiment [17] shares this target. As to conditions: at 10 µM.
Experiment [18] addresses Fibroblast growth factor receptor 3 (Homo sapiens) (UniProt P22607). As to conditions: at 1 µM.
The target is the same in experiment [19]. As to conditions: at 10 µM.
Experiment [20] deals with Fibroblast growth factor receptor 4 (Homo sapiens) (UniProt P22455). As to conditions: at 10 µM.

Sequence of Vascular endothelial growth factor receptor 1 (Homo sapiens) (P17948 whole entry): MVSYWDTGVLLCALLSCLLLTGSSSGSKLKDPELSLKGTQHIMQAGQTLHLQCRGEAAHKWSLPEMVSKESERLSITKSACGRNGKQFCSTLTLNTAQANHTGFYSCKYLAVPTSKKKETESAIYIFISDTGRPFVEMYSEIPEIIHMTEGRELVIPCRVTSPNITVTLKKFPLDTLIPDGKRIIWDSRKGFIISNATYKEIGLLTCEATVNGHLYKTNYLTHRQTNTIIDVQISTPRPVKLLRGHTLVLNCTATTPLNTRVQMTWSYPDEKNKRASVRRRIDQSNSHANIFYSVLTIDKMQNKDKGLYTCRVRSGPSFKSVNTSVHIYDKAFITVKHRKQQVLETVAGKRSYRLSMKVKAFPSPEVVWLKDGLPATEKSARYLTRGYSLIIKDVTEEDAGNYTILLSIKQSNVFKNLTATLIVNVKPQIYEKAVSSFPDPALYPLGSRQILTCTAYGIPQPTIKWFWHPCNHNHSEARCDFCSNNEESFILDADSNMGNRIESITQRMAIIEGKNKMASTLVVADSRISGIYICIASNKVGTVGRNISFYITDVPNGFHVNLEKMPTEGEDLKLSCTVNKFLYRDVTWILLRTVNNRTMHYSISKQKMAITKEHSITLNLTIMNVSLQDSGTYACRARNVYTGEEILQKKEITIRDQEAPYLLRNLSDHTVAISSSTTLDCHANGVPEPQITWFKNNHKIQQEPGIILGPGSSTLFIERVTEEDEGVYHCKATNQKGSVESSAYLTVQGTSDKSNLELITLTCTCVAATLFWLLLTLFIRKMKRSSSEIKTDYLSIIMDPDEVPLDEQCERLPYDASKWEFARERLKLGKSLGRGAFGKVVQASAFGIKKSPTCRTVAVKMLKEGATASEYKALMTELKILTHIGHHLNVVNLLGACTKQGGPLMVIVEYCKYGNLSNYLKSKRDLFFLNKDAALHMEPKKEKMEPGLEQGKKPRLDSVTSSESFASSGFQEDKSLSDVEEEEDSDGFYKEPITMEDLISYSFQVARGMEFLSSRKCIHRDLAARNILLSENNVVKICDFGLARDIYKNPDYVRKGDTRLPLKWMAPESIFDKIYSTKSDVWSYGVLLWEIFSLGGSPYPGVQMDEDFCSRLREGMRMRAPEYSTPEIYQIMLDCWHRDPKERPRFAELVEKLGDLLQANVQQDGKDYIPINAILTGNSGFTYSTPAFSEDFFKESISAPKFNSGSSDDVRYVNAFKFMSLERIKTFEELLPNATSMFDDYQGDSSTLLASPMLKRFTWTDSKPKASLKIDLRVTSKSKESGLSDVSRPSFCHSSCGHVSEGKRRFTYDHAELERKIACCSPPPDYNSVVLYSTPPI
Sequence of Receptor-type tyrosine-protein kinase FLT3 (Homo sapiens) (P36888 whole entry): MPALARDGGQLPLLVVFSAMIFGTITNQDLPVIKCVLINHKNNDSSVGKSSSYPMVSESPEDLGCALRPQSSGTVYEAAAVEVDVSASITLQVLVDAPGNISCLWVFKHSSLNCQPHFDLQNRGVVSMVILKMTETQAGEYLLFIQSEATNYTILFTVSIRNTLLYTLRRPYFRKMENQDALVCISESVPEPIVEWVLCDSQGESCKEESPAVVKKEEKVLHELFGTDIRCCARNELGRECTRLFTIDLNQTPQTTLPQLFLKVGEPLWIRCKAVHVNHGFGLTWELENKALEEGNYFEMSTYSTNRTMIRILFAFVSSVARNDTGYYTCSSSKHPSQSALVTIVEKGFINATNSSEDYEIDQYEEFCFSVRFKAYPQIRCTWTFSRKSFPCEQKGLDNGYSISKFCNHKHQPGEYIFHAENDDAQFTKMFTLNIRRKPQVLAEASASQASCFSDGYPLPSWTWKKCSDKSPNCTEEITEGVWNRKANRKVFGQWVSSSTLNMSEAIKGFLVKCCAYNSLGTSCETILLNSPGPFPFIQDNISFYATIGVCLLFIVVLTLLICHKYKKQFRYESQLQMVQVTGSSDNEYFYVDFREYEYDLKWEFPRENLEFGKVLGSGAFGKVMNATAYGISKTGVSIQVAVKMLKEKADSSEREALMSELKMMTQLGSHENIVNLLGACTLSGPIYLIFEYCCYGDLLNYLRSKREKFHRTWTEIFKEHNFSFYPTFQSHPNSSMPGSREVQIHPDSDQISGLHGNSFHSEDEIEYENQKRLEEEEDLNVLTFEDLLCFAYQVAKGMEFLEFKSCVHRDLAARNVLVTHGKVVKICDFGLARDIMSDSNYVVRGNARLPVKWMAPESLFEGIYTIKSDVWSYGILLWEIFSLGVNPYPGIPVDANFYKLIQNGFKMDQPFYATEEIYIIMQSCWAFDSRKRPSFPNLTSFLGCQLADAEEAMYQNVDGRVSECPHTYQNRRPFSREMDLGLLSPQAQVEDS
Sequence of Tyrosine-protein kinase Fer (Homo sapiens) (P16591 whole entry, looked up): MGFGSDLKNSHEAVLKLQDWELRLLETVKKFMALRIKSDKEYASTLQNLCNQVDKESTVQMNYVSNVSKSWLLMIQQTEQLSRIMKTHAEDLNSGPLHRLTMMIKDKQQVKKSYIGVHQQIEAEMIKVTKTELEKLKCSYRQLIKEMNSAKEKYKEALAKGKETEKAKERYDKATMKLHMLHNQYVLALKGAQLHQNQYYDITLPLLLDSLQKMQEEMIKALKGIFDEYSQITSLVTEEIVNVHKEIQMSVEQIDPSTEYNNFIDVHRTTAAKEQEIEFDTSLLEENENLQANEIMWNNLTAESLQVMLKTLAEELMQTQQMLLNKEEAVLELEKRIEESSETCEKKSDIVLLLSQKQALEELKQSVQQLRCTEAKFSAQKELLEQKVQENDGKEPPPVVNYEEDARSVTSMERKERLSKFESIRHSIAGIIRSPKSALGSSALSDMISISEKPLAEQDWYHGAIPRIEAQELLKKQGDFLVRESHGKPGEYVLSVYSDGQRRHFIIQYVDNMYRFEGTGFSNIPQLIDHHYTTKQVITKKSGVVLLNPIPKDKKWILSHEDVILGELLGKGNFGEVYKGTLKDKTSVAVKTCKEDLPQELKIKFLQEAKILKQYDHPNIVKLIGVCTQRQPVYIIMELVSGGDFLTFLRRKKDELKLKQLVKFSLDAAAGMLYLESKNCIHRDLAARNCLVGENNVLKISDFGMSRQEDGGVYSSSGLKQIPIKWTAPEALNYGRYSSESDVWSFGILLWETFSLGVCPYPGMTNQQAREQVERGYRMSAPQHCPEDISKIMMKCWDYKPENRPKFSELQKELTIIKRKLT
Sequence of Fibroblast growth factor receptor 1 (Homo sapiens) (P11362 22-822 limits assumed): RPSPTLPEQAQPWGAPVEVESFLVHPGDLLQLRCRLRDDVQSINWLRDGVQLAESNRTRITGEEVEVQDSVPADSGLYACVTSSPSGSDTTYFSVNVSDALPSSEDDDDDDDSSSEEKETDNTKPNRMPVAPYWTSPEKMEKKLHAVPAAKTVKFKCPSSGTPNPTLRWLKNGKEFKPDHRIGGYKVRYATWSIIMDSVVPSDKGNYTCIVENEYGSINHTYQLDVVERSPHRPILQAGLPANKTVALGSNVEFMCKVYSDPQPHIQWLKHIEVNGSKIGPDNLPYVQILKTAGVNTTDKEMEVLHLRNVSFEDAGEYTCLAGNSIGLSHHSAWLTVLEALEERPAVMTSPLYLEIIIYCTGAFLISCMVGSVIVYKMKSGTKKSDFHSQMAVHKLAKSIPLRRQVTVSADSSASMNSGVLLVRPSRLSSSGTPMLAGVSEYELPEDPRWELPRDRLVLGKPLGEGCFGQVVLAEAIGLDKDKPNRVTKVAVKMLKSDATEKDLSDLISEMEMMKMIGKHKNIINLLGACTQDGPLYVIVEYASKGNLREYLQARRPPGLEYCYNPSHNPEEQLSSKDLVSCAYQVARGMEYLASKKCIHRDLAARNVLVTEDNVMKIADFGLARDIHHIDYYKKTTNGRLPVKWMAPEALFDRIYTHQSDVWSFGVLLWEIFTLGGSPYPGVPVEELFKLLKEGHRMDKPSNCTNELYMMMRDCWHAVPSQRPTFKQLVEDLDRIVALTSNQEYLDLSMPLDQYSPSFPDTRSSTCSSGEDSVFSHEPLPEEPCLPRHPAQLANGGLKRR
Sequence of Fibroblast growth factor receptor 4 (Homo sapiens) (P22455 22-802 limits assumed): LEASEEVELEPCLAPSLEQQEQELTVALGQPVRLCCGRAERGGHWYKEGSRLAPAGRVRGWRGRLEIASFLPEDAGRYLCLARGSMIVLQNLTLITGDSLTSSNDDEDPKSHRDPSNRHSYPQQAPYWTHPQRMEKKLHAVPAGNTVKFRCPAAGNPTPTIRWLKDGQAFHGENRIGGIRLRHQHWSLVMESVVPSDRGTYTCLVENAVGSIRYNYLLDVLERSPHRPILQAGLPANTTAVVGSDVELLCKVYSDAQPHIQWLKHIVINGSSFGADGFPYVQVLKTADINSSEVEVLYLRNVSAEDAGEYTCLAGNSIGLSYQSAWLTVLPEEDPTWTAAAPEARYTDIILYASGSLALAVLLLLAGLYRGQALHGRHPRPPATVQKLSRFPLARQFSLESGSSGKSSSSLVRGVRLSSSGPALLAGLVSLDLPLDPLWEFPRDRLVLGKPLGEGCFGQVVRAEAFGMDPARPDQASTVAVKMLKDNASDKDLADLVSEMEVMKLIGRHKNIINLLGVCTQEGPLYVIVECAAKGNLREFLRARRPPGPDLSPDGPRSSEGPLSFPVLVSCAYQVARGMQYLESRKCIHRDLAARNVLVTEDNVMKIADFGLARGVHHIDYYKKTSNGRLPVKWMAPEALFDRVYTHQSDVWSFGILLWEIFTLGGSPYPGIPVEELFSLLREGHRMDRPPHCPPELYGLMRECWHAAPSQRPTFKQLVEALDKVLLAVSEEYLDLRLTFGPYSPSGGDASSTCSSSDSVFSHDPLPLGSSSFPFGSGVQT

As to `Cn1c2ccccc2c2c3c(c4c5ccccc5n(CCC#N)c4c21)CNC3=O`, the residual activity – broadly, the signal under treatment as a percentage of the control signal – in [1] worked out at 17%; in experiment [2], 7%; in experiment [3] it was 6%; in experiment [4], 53%; in [5], 46%; in [6] it was 111%. In addition, the residual activity in [7] worked out at 4%; in [8] it was 4%; in experiment [9], 41%; in experiment [10] it was 47%; in experiment [11], 4%; in experiment [12], 4%. In addition, the residual activity in [13] is 0%; in experiment [14], 0%; in experiment [15], 2%.
`NC(=O)c1cccc(-c2cc(Nc3ccc(OC(F)(F)F)cc3)ncn2)c1`: the residual activity in experiment [1] worked out at 95%; in experiment [2], 96%; in [3], 92%; in experiment [16], 125%; in [17], 99%; in experiment [13], 97%. Moreover, the residual activity in experiment [14] was found to be 93%; in [15], 90%.
With `Cc1cc(C)c(/C=C2\C(=O)Nc3ccccc32)[nH]1`, the residual activity was determined as 9% in [1]; 65% in [2]; 13% in [3]; 80% in [18]; 68% in experiment [19]; 124% in [6]. The residual activity amounted to 100% in experiment [7]; 55% in [8]; 53% in [9]; 30% in [10]; 3% in experiment [11]; 0% in experiment [12]. The values for the residual activity in experiment [13], in experiment [14] and in experiment [15] were 1%, 0% and 1%, respectively.
For `CC(C)c1nn(-c2c(Cl)cccc2Cl)c2nc(Cc3ccc(OCCO)cc3)[nH]c(=O)c12`, the residual activity amounted to 66% in experiment [1]; 70% in experiment [2]; 27% in [3]; 108% in experiment [4]; 86% in experiment [5]; 104% in experiment [18]. The residual activity was found to be 99% in [19]; 100% in [7]; 95% in experiment [8]; 109% in experiment [16]; 97% in experiment [17]; 95% in experiment [10]. Further, the residual activity in experiment [11] came to 90%; in experiment [12], 82%; in experiment [13], 81%; in experiment [14], 81%; in experiment [15], 84%.
As to `O=C1C(Cl)=C(N2C(=O)CCC2=O)C(=O)c2ccccc21`, the residual activity was determined as 90% in experiment [1]; 118% in experiment [2]; 94% in experiment [3]; 100% in experiment [4]; 89% in experiment [5]; 98% in experiment [6]. The residual activity in experiment [20] was determined as 91%; in experiment [7], 87%; in [8], 91%; in experiment [16], 83%; in [17] it was 97%; in [9], 94%. The residual activity in experiment [10] is 96%; in [11], 96%; in experiment [12], 84%; in experiment [13], 90%; in experiment [14] it was 87%; in experiment [15] it was 91%.
With `O=C1Nc2ccc(Cl)cc2/C1=C/c1cc(Cl)c(O)c(Cl)c1`, the residual activity in [1] was determined as 58%; in experiment [2], 93%; in experiment [3], 53%; in experiment [4], 80%; in experiment [5] it was 39%; in experiment [18] it was 96%. In addition, the residual activity in experiment [19] is 62%; in experiment [9], 96%; in [10], 42%; in experiment [11], 55%; in [12], 1%; in experiment [13], 21%. Besides, the figures for the residual activity in experiment [14] and in experiment [15] were 1% and 3%, respectively.
For the molecule `Nc1ncnc2c1cnn2-c1ccccc1`, the residual activity in experiment [1] is 95%; in [2] it was 127%; in [3], 94%; in experiment [4], 96%; in [5], 83%; in [18], 76%. Further, the residual activity in experiment [19] was determined as 83%; in [20] it was 97%; in experiment [10], 85%; in experiment [11], 96%; in experiment [12] it was 88%; in experiment [13], 95%. Also, the figures for the residual activity in [14] and in experiment [15] were 55% and 99%, respectively.
For `CN(C)S(=O)(=O)c1ccc2c(c1)/C(=C/c1cc3c([nH]1)CCCC3)C(=O)N2`, the residual activity in experiment [1] turned out to be 8%; in [2] it was 36%; in experiment [3], 54%; in [4], 51%; in experiment [5], 30%; in experiment [19], 90%. Moreover, the residual activity in experiment [6] came out at 84%; in experiment [20], 87%; in experiment [7], 59%; in experiment [8], 68%; in experiment [16], 82%; in experiment [17], 61%. Moreover, the residual activity in [9] came out at 21%; in experiment [10], 9%; in experiment [11], 67%; in experiment [12], 56%; in experiment [13] it was 27%; in experiment [14], 41%. Further, in [15], the residual activity was 33%.
Consider `O=C1NC(=O)c2c1c1c3ccccc3[nH]c1n1cncc21`, for which the residual activity stood at 25% in experiment [1]; 41% in [2]; 9% in [3]; 72% in [4]; 32% in experiment [5]; 76% in experiment [18]. Besides, the residual activity in experiment [19] was 41%; in experiment [6] it was 102%; in [20] it was 80%; in experiment [16], 79%; in [17], 56%; in [9], 75%. The residual activity in [10] worked out at 45%; in [11] it was 16%; in experiment [12], 3%; in [13] it was 18%; in experiment [14] it was 5%; in experiment [15], 0%.
For `O=c1cc(N2CCOCC2)oc2c1ccc1ccccc12`, the residual activity turned out to be 92% in experiment [1]; 109% in experiment [2]; 71% in [3]; 111% in experiment [4]; 101% in experiment [5]; 96% in [8]. Moreover, the residual activity in experiment [17] was found to be 98%; in [9] it was 107%; in [10], 94%; in experiment [11], 98%; in experiment [12], 95%; in [13], 101%. Besides, the residual activity stood at 97% in [14] and 94% in [15].
In the case of `O=C(c1ccccc1)c1ccc(N2CCOCC2)cc1O`, the residual activity in experiment [1] was determined as 85%; in experiment [2], 98%; in [3] it was 73%; in [6] it was 116%; in experiment [20] it was 95%; in experiment [7] it was 125%. Further, the residual activity is 97% in [8]; 116% in experiment [16]; 93% in experiment [17]; 100% in experiment [11]; 93% in [12]; 83% in experiment [13]. For the same molecule, the results for the residual activity in [14] and in experiment [15] were 53% and 87%, respectively.
For the molecule `Nc1nccc(-c2c(-c3ccc(F)cc3)ncn2C2CCNCC2)n1`, the residual activity in experiment [1] was 71%; in experiment [2], 119%; in [3] it was 27%; in experiment [4], 113%; in experiment [5] it was 67%; in experiment [18] it was 120%. The values for the residual activity in experiment [19], in experiment [10] and in experiment [15] were 83%, 25% and 69%, respectively.
`CCN(CC)CCNC(=O)c1c(C)[nH]c(/C=C2\C(=O)Nc3ccc(Cl)cc32)c1C`: the residual activity was determined as 4% in experiment [1]; 7% in experiment [2]; 1% in [3]; 14% in [4]; 3% in experiment [5]; 8% in [18]. Also, the residual activity in [19] was found to be 1%; in experiment [7] it was 79%; in experiment [8], 14%; in experiment [16], 14%; in [17], 2%; in experiment [9], 8%. Also, the residual activity in [10] is 2%; in experiment [11] it was 5%; in experiment [12] it was 0%; in [13] it was 1%; in [14], -1%; in [15], 0%.
As to `Oc1cccc(-c2nc(N3CCOCC3)c3oc4ncccc4c3n2)c1`, the residual activity in [1] was 50%; in experiment [2], 97%; in [3] it was 78%; in experiment [4] it was 122%; in experiment [5] it was 123%; in experiment [20], 99%. Besides, the residual activity in experiment [7] is 119%; in experiment [8], 99%; in [16] it was 137%; in [9], 118%; in [10], 97%; in experiment [11], 91%. In addition, the values for the residual activity in experiment [12], in [13] and in [14] were 80%, 89% and 72%, respectively.
